From PubChem BioAssay AID1578 (Sanford-Burnham Center for Chemical Genomics, 2009)
Hit rate of the full screen: of about 290,000 compounds, about 3,000 (1%) were called active. This is one part of a sample in which actives are shown more often than they occur. A number with no mark means an inactive call. Rule as the data show it: active = inhibition mostly above about 36% (no sharp cut-off); inactive = mostly below about 34%.

Experiment: inhibition of NOD1-driven NF-kB reporter – cell-based, luminescence, uHTS, primary screen (AID 1578);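 also: HEK-293T reporter cells stimulated with the NOD1 agonist gamma-tri-DAP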
Conditions: NOD1-driven NF-kB luciferase reporter cells, at 4 µM, hits give high values

Row | SMILES | inhibition
1 | O=C(CSc1nc2ccccc2c(=O)n1-c1ccccc1)N1CCCc2ccccc21 | -19.1%
2 | CCn1cc(CNC(=O)c2ccc(OC3CCN(Cc4ccccn4)CC3)cc2)cn1 | -0.8%
3 | COc1cc(OC)cc(C(=O)N[C@H](C(=O)OCc2cc(=O)oc3cc(C)ccc23)C(C)C)c1 | -34.2%
4 | Cc1ccc(C(=O)Nc2nc(-c3ccccc3)c(-c3ccccc3)o2)cc1 | 35.6%
5 | O=c1cc(-c2c(F)c(F)c(F)c(F)c2F)oc2ccccc12 | 36.7%
6 | O=C(O)CCCC(=O)Nc1ccc(N=Nc2ccccc2)cc1 | -13.6%
7 | CCCCN1CC(=O)N2Cc3[nH]c4ccccc4c3C[C@H]2C1=O | -2.4%
8 | CC(C)(C)c1ccc(/C=C2\SC(=O)N(CCNC(=O)c3cccc(S(=O)(=O)N4CCOCC4)c3)C2=O)cc1 | 74.4% (active)
9 | OCC1(CCOc2ccccc2)CCN(CC2=Cc3cc(Cl)ccc3OC2)CC1 | -37.6%
10 | Cc1ccc(-c2noc(CCCC(=O)NCC3CCCO3)n2)cc1 (configuration not stated) | 8.8%
11 | O=C(c1ccco1)N1CCN(c2ncnc3c2nnn3Cc2ccccc2Cl)CC1 | 11.1%
12 | O=C(COn1nnc2ccc(C(F)(F)F)cc21)Nc1nnc(-c2ccccc2)o1 | 67.4% (active)
13 | COc1ccc(CCNC(=O)c2cc3sccc3n2C)cc1OC | 5.4%
14 | COC(=O)N/N=C/c1cn(CCCOc2ccccc2)c2ccccc12 | 25.7%
15 | CCOc1ccccc1NC(=S)NC(=O)C1CC1 | 65.9% (active)
16 | CCOC(=O)CCSc1nc(-c2ccccc2)cc(C(F)(F)F)n1 | -31.4%
17 | C/C(=N\N=C(/N)SC1CC(=O)N(c2ccccc2)C1=O)c1cccs1 (configuration not stated) | 15.7%
18 | COCCNC(=O)Cn1ccc2cc(S(=O)(=O)N3CCCCCC3)ccc21 | -9.2%
19 | Cc1ccc(CNC(=O)C2CC3Cn4c(nc5cc(C)c(C)cc54)C3N2C)o1 (configuration not stated) | -2.6%
20 | COc1ccc(-c2csc(NC(=S)NC(=O)c3ccc(S(=O)(=O)N(C)C)cc3)n2)cc1OC | -1.9%
21 | C[C@@H]1C=C(C(=O)NCc2ccccc2)O[C@H](OCc2ccc(CO)cc2)C1 | -6.2%
22 | COc1ccc(COc2cc(-c3cccc(OC)c3)nc3ccc(NC(=O)c4ccccc4)cc23)cc1 | 48.6%
23 | C=CCSc1nc(C)c(CC=C)c(=O)[nH]1 | -34.6%
24 | COc1ccc(Br)cc1C1CC(=O)C(C)C(c2cc(Br)ccc2OC)N1 (configuration not stated) | -12%
25 | CC1CCCCC1NC(=O)CSc1nnc(-c2ccccc2)n1N (configuration not stated) | 11.7%
26 | Cc1ccc(N2CN=c3s/c(=C\c4ccccn4)c(=O)n3C2)cc1 | -21.2%
27 | O=C1CC(N(CCc2ccccc2)C(=S)Nc2ccccc2)C(=O)N1c1ccc(Br)cc1 (configuration not stated) | -50%
